Assay outcomes: PubChem, The Scripps Research Institute Molecular Screening Center
Compounds with a hit are over-represented: about 4.2% of the library has one in this group of screens.
hcDAF-12 act – activates DAF-12 receptor from parasite H. contortus; activation, % at 6.8 µM; hit rate 1.4% among 370,000; HEK293 hcDAF-12 lit1-tk-luc reporter, luminescence; 0% DMSO, 100% Δ7-dafachronic acid;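 active means activation above the mean of all tested compounds plus 3 SD, cut at about 5.5% in these data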;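 further: 100% = response to 3 µM Δ7-dafachronic acid high control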
SMARCA2 activ – activators of SMARCA2 function; MG213 cells, MMTV-luciferase reporter, dexamethasone, overnight; activation, % at 9.1 µM; hit rate 1% among 370,000; AID 652017; in the data active means activation above about 7.8%;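 further: 0% = vehicle wells and 100% = reference activator wells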
ssDAF12 agonist – S. stercoralis DAF-12 activation, primary screen; HEK293 ssDAF-12/GRIP1 lit1-tk-luc reporter, luminescence; % of 3 µM dafachronic acid response; activation, % at 6.8 µM; hit rate 1% among 370,000;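 active means activation above the mean over all tested compounds plus 3 SD, cut at about 0.9% in these data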;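 further: 0% = DMSO-only wells and 100% = 3 µM delta7-dafachronic acid wells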
hgDAF12 agonist – hgDAF-12 agonism, primary luciferase screen | AID 687014 | activation, % at 6.8 µM | hit rate 1.8% among 370,000 | HEK293 GAL4-hgDAF12 UAS-luciferase reporter, agonist luminescence; normalized to butyrate control;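 active means activation above a cutoff set at the mean of all screened compounds plus 3 SD, cut at about 10% in these data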;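 further: 0% = DMSO wells and 100% = sodium butyrate wells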
DAX1 StAR inh – blocks DAX1 repression of SF-1 activated StAR promoter | HEK293T StAR-luciferase reporter, SF-1/DAX-1 repression relief | hit rate 1.1% among 370,000 | AID 652010 | inhibition, % at 6.8 µM;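 active means inhibition above the mean over all tested compounds plus 3 SD, cut at about 3.6% in these data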;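 further: 0% = DAX-1 cells with DMSO and 100% = cells lacking DAX-1 with DMSO; higher inhibition means more luminescence from relief of DAX-1 repression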
LXRb hcDAF ctr – activates human LXR-beta, counter-screen for hcDAF-12 agonists; 3,400 tested, under 10 active; activation, % at 6.8 µM; shares compounds with hcDAF-12 act; HEK293 Gal4-LXR tk-luc reporter, luminescence, 24 h; normalized: DMSO 0%, positive control 100%;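 active means mean percent activation of the reporter above a cutoff set as the average over tested compounds plus their standard deviation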
Target sequence (P55055 whole entry, looked up, the tested form may be a part): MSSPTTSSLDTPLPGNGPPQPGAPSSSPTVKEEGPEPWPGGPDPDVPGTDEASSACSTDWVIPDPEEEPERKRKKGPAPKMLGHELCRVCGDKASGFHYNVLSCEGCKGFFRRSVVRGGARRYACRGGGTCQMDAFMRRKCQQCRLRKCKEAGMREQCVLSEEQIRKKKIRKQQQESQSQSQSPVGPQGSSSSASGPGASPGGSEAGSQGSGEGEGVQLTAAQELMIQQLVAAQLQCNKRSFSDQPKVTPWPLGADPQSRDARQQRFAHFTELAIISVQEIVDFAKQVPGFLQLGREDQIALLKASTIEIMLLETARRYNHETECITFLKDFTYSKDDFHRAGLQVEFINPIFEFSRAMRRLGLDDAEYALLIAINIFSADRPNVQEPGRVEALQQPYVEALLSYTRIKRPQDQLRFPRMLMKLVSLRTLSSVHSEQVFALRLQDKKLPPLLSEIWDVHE
hcDAF12 ag – confirmation of H. contortus DAF-12 agonists. activation, % at 6.8 µM. HEK293 hcDAF-12 lit1-tk-luc reporter, luminescence; % of Δ7-dafachronic acid response. hit rate 61% among 3,400. shares compounds with hcDAF-12 act;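 active means mean activation across triplicate tests above the threshold derived from the earlier primary screen, cut at about 5.5% in these data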;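 further: 0% = DMSO only wells and 100% = 3 µM Δ7-dafachronic acid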
hgDAF12 ag – confirmation of H. glycines DAF-12 agonists; shares compounds with hgDAF12 agonist; HEK293 GAL4-hgDAF12 luciferase reporter, agonist mode; percent of butyrate response; activation, % at 6.8 µM; hit rate 80% among 3,300;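 active means mean activation over triplicate wells above the hit cutoff derived from the earlier primary screen, cut at about 11% in these data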;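 further: 0% = DMSO low control and 100% = 2 mM sodium butyrate high control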
LXRb DAF12 ctr – LXR-beta agonism as DAF-12 counter-screen. AID 743051. HEK293 Gal4-LXR luciferase reporter, 24 h. shares compounds with hgDAF12 agonist. 3,300 tested, under 10 active. activation, % at 6.8 µM;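 active means mean activation of the triplicate above a set limit carried over from the primary screen, none filed active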
Starred values were filed as active, the others as inactive; · = no result given.

SMILES	hcDAF-12 act	SMARCA2 activ	ssDAF12 agonist	hgDAF12 agonist	DAX1 StAR inh	LXRb hcDAF ctr	hcDAF12 ag	hgDAF12 ag	LXRb DAF12 ctr
COc1ccc(-c2cc(=Nc3ccc(C)cc3)c3ccccc3o2)cc1	-1	0	-1	2	1	·	·	·	·
Fc1ccc(-n2nnc(-c3cccnc3Cl)n2)cc1	7.2*	4	0	17*	3	1	6	17*	1
CCN(CC)C(=O)C1=C(C)N(Cc2ccc(C(C)(C)C)cc2)C(=O)C(CC(=O)NCc2cccs2)C1 (stereo unspecified)	0	-3	-1	0	-1	·	·	·	·
Cc1noc(C)c1Cn1c(C)c(C(=O)NCc2ccc3c(c2)OCCO3)sc1=O	-2	-2	-1	-2	-1	·	·	·	·
Cc1ccc(-c2nc3ccccc3nc2NN)cc1	12*	1	2.2*	18*	3	2	11*	20*	1
COc1ccc(-c2cc(=O)c3ccccc3o2)cc1	9.0*	6	0	20*	4	1	8.2*	15*	1
CC(C)c1ccc(S(=O)(=O)N2CCN(CC(=O)c3ccc(O)c(O)c3)CC2)cc1	0	-1	-1	1	0	·	·	·	·
CC(C)(C)c1ccc(/C=C/C(=O)Nc2nncs2)cc1	7.4*	0	0	21*	3	1	6.8*	12*	1
COc1ccc2cc(-c3ccccc3F)ncc2c1	11*	7	1.1*	16*	3	2	11*	24*	2
N/C(=N\OC(=O)c1ccc(Cl)cc1)c1[nH]ncc1Br	12*	2	1	19*	3	2	7.3*	21*	1
OCC(O)/C=N/Nc1nc2ccccc2s1 (stereo unspecified)	4	-2	-1	4	0	·	·	·	·
COC(=O)[C@H](C(C)C)N(CCCc1cn(Cc2ccc(C)cc2)nn1)S(=O)(=O)c1ccccc1Br	-1	-3	-2	-5	-2	·	·	·	·
CCc1ccc2oc(-c3cccc(N)c3)nc2c1	16*	-2	3.3*	16*	4.3*	2	14*	24*	1
c1ccc(-c2csc(Nc3cccnc3)n2)cc1	8.1*	4	1.5*	21*	-1	0	7.9*	14*	1
CCN(CC)c1ccc(/C=C/C(=O)C2C(=O)C=C(C)OC2=O)cc1 (stereo unspecified)	7.7*	5	0	19*	2	0	4	8	0
Cc1cc(C)cc([C@H]2C[C@]34CN(Cc5ccccc5)S(=O)(=O)[C@H]3C[C@H]2O4)c1	-1	-2	-1	-2	2	·	·	·	·
CN(C)c1cccc(-c2cnc(N3CCC(C(N)=O)CC3)s2)c1	6.7*	·	1.8*	17*	·	2	6.0*	19*	1
CCN(CC)c1ccc(/C=N/N=C(c2ccccc2)c2ccccc2)c(O)c1	-2	-1	-2	-1	-1	·	·	·	·
O=C(O)c1cccc(-c2nnn(Cc3ccccc3Cl)n2)c1	6.7*	3	2.0*	13*	4.4*	1	8.5*	22*	1
O=C(Nc1ccc2ccccc2n1)c1ccc(Cl)cc1	10*	3	1	15*	1	2	7.0*	19*	1
Cc1cc(N2CCOCC2)n2ncc(-c3ccccc3Cl)c2n1	6.9*	5	0	18*	3	1	7.0*	16*	1
O=C(Nc1cccc(-c2cn3cccnc3n2)c1)c1ccc2c(c1)OCO2	-1	4	-2	4	-1	·	·	·	·
COc1ccc(/C(O)=C2/C(=O)C(=O)N(c3ncccn3)C2c2ccc(OC)cc2)cc1 (stereo unspecified)	1	-1	-1	3	0	·	·	·	·
